According to PubChem BioAssay AID1159580 (chemical genetic matrix, 2015):
Out of some 5,500 compounds screened, about 2,000 (36%) were called active. About 18% were inconclusive and are not listed. Rule as the data show it: active = normalized growth mostly below about 0.91 (no sharp cut-off); inconclusive = no clear call, values can overlap the other calls; inactive = mostly above about 0.92. Some of the results follow.

Assay: chemical genetic growth profiling, strain panel (AID 1159580);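 also: tested at 20 µM; growth read once vehicle control cultures reached saturation at 30 °C; 1 = growth at the plate median or of vehicle wells; lower values mean less growth of the strain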
Details: S. cerevisiae deletion strains, growth OD

Measured: normalized growth

COc1cc(O)c2c(=O)cc(-c3ccc(OC)c(-c4c(O)cc(O)c5c(=O)cc(-c6ccc(O)cc6)oc45)c3)oc2c1
active: locus YBR021W, strain FUR4, active compounds read low 1.18 [resistant] | locus YGL248W, strain PDE1, active compounds read low 0.877
inactive: locus YAL021C, strain ccr4, active compounds read low 0.991 | locus YAL026C, strain drs2, active compounds read low 0.982 | locus YAL030W, strain snc1, active compounds read low 1.01 | locus YBL061C, strain skt5, active compounds read low 0.996 | locus YBR009C, strain hhf1, active compounds read low 0.988 | locus YBR023C, strain chs3, active compounds read low 0.993 | locus YBR171W, strain sec66, active compounds read low 1.03 | locus YBR229C, strain ROT2, active compounds read low 0.948 | locus YBR231C, strain swc5, active compounds read low 0.972 | locus YBR279W, strain paf1, active compounds read low 1 | locus YCL011C, strain gbp2, active compounds read low 1.02 | locus YCL016C, strain dcc1, active compounds read low 1 | locus YCL029C, strain bik1, active compounds read low 0.992 | locus YCL061C, strain MRC1, active compounds read low 1 | locus YCL069W, strain vba3, active compounds read low 1.02 | locus YCR088W, strain abp1, active compounds read low 1.03 | locus YDL005C, strain med2, active compounds read low 1.03 | locus YDL035C, strain GPR1, active compounds read low 0.951 | locus YDL040C, strain nat1, active compounds read low 1.01 | locus YDL074C, strain BRE1, active compounds read low 1.01 | locus YDL101C, strain DUN1, active compounds read low 0.959 | locus YDL134C, strain PPH21, active compounds read low 0.917 | locus YDL185W, strain tfp1, active compounds read low 0.968 | locus YDL192W, strain arf1, active compounds read low 1 | locus YDR001C, strain nth1, active compounds read low 1.02 | locus YDR069C, strain doa4, active compounds read low 0.914 | locus YDR101C, strain arx1, active compounds read low 0.997 | locus YDR137W, strain rgp1, active compounds read low 1.05 | locus YDR150W, strain NUM1, active compounds read low 0.953 | locus YDR159W, strain sac3, active compounds read low 1.02 | locus YDR162C, strain NBP2, active compounds read low 0.915 | locus YDR195W, strain ref2 0.986 | locus YDR297W, strain sur2, active compounds read low 0.996 | locus YDR318W, strain mcm21, active compounds read low 0.987 | locus YDR334W, strain swr1, active compounds read low 1 | locus YDR335W, strain msn5, active compounds read low 1.03 | locus YDR388W, active compounds read low 0.986 | locus YDR392W, strain spt3, active compounds read low 0.91 | locus YDR502C, strain sam2, active compounds read low 0.978 | locus YEL003W, strain gim4, active compounds read low 1 | locus YEL037C, strain rad23, active compounds read low 1.01 | locus YEL061C, strain CIN8 (second series), active compounds read low 1.02 | locus YEL061C, strain CIN8, active compounds read low 0.934 | locus YER015W, strain faa2, active compounds read low 1 | locus YER016W, strain bim1, active compounds read low 1.01 | locus YER110C, active compounds read low 0.983 | locus YER111C, strain swi4, active compounds read low 1.01 | locus YER155C, strain BEM2 (second series), active compounds read low 0.962 | locus YER155C, strain BEM2, active compounds read low 1.03 | locus YER167W, strain BCK2, active compounds read low 0.957 | locus YFR010W, strain ubp6, active compounds read low 0.965 | locus YGL078C, strain dbp3, active compounds read low 0.987 | locus YGL167C, strain pmr1, active compounds read low 1.01 | locus YGL173C, strain kem1, active compounds read low 0.975 | locus YGL227W, strain vid30, active compounds read low 1.03 | locus YGL240W, strain doc1, active compounds read low 1.05 | locus YGL253W, strain hxk2, active compounds read low 1.03 | locus YGR078C, strain PAC10, active compounds read low 0.913 | locus YGR135W, strain pre9, active compounds read low 0.971 | locus YGR229C, strain SMI1, active compounds read low 0.92 | locus YGR252W, strain gcn5, active compounds read low 1.09 | locus YHR013C, strain ard1, active compounds read low 1 | locus YHR027C, strain rpn1, active compounds read low 1.01 | locus YHR030C, strain SLT2, active compounds read low 0.966 | locus YHR079C, strain IRE1 (second series), active compounds read low 0.994 | locus YHR094C, strain hxt1, active compounds read low 0.99 | locus YHR129C, strain ARP1, active compounds read low 0.931 | locus YHR142W, strain chs7, active compounds read low 1.05 | locus YHR200W, strain rpn10, active compounds read low 0.988 | locus YIL066C, strain RNR3, active compounds read low 0.88 | locus YIL073C, strain SPO22, active compounds read low 0.947 | locus YIL125W, strain kgd1, active compounds read low 0.99 | locus YIR030C, strain dcg1, active compounds read low 1.02 | locus YJL092W, strain hpr5, active compounds read low 1.02 | locus YJL095W, strain BCK1 (second series), active compounds read low 1.01 | locus YJL095W, strain BCK1, active compounds read low 0.939 | locus YJL115W, strain asf1, active compounds read low 1.02 | locus YJL129C, strain trk1, active compounds read low 1.06 | locus YJL134W, strain LCB3, active compounds read low 0.984 | locus YJL154C, strain vps35, active compounds read low 1.03 | locus YJL164C, strain tpk1, active compounds read low 0.98 | locus YJL166W, strain qcr8, active compounds read low 1.01
